Values joined by “and” are separate entries in the source; they are usually repeats but may differ in a detail not shown here. Equal entries are not always repeated. Records with an inconclusive call do not appear. Unmarked numbers belong to inactive results. Active and inactive are the calls of the source. Unless noted, calls come from the whole dose curve; as a rule, active = well fitted curve in the direction sought with a large enough effect; inconclusive = small, poorly fitted or top-dose-only effect, or another doubt; inactive = no such curve, though single readings can be large; an effect the other way counts as inactive or inconclusive.
system: not listed separately; experiment: Primary qHTS for small molecule stabilizers of the endoplasmic reticulum resident proteome: Secreted ER Calcium Modulated Protein (SERCaMP) assay (AID 1508630); conditions: SH-SY5Y GLuc-SERCaMP (Gaussia luciferase released on ER calcium loss) secretion, thapsigargin, luminescence; series mostly up to 38.4 µM; activity change, negative = inhibition: at the top concentration; note: % is set by controls: 0 for no effect and ±100 for the full control effect
Method in brief: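 GLuc-SERCaMP-expressing SH-SY5Y cells, pretreated 16 h with compound, are challenged with thapsigargin to empty ER calcium stores; after 4 h, coelenterazine is added directly to the medium and luminescence is imaged.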

| Structure (SMILES) | activity change, negative = inhibition [%] | Potency |
| --- | --- | --- |
| Cc1ccc(C(=O)Nc2cccc(C(F)(F)F)c2)cc1Nc1nc(-c2cccnc2)nc2c1cnn2C | 22.6 |  |
| CC(=O)Oc1cc2c(s1)CCN(C(C(=O)C1CC1)c1ccccc1F)C2 (stereo not given) | 303 |  |
| C=C1C(=O)[C@@]23C(CC[C@@H]1[C@H]2O)[C@@]12CO[C@]3(O)[C@@H](O)[C@@H]1C(C)(C)CC[C@@H]2O (stereo not given in full) | 103 |  |
| NC(N)=Nc1nc(CSCC/C(N)=N/S(N)(=O)=O)cs1 |  | inactive |
| Clc1ccc(C(c2ccc(Cl)cc2)n2cc[n+](CC(OCc3ccc(Cl)cc3Cl)c3ccc(Cl)cc3Cl)c2)cc1 (stereo not given) |  | inactive |
| CCCCCN(C)CCC(O)(P(=O)(O)O)P(=O)(O)O | 40.5 |  |
| O=C(O)c1c(Cl)c(Cl)c(Cl)c(Cl)c1-c1c2cc(I)c(=O)c(I)c-2oc2c(I)c(O)c(I)cc12 | -15.4 |  |
| CC/C(=C(\c1ccccc1)c1ccc(OCCN(C)C)cc1)c1ccccc1 |  | inactive |
| CC1(C)CCC2=C(O1)c1ccccc1C(=O)C2=O |  | inactive |
| O=C1C(Cl)=C(NCCN2CCOCC2)C(=O)c2ncccc21 | 84.8 |  |
| O=c1cc(-c2cccc3c2Sc2ccccc2S3)oc(N2CCOCC2)c1 | 0 |  |

system: not listed separately; experiment: A High-Content qHTS Against Drug Library for the Identification of Small Molecules that Inhibit DYT1 Early Onset Primary Dystonia-Associated Cell Pathology (AID 1645839; calls by dose curve; note: potency is the fitted concentration of half-maximal effect); conditions: HEK293 Flp-In EGFP-delE TorsinA, punctate imaging, 48 h; series mostly up to 46.1 µM; % pathology change, negative = correction: at the top concentration
Method in brief: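 Flp-In T-REx 293 cells with tetracycline-inducible EGFP-delE hTOR1A (WT EGFP-hTOR1A as reference), 800 cells/well; compound added with tetracycline, 48 h at 37 C. Fixed, permeabilized cells imaged; %pathology (punctate TorsinA) primary, cell count counterscreen.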

| Structure (SMILES) | % pathology change, negative = correction [%] | Potency |
| --- | --- | --- |
| NC(N)=Nc1nc(CSCC/C(N)=N/S(N)(=O)=O)cs1 | -6.16 |  |
| CCCNC(=O)NS(=O)(=O)c1ccc(Cl)cc1 | 4.85 |  |
| CCN(CC)CCNC(=O)c1ccc(N)cc1 | 0.155 |  |
| CC/C(=C(\c1ccccc1)c1ccc(OCCN(C)C)cc1)c1ccccc1 |  | 11.2 µM (active) |

biological target: Cytochrome P450 2D6 (Homo sapiens) (UniProt P10635); experiment: Cytochrome P450 family 2 subfamily D member 6 (CYP2D6) small molecule antagonists: luciferase biochemical (cell-free) qHTS assay (AID 1645840; active = well fitted curve in the direction sought with a large enough effect in the repeat runs; an effect the other way counts as inactive or inconclusive; note: nearly all actives have a fitted effect of over 55% in size; note: potency is the fitted concentration of half-maximal effect; for activity change, negative = inhibition: % is set by controls: 0 for no effect and ±100 for the full control effect); conditions: P450-Glo CYP2D6 enzyme, luciferin luminescence, 1 h; series mostly up to 57.4 µM; activity change, negative = inhibition: at the top concentration
Method in brief: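 P450-Glo luminescent screen: recombinant CYP2D6 enzyme–proluciferin substrate mix preincubated with compound 10 min at room temperature, then NADPH regeneration added for 1 h at room temperature. Detection reagent added for 20 min; luciferin light read as relative luminescence units.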

Sequence of Cytochrome P450 2D6 (Homo sapiens) (P10635 whole entry, looked up): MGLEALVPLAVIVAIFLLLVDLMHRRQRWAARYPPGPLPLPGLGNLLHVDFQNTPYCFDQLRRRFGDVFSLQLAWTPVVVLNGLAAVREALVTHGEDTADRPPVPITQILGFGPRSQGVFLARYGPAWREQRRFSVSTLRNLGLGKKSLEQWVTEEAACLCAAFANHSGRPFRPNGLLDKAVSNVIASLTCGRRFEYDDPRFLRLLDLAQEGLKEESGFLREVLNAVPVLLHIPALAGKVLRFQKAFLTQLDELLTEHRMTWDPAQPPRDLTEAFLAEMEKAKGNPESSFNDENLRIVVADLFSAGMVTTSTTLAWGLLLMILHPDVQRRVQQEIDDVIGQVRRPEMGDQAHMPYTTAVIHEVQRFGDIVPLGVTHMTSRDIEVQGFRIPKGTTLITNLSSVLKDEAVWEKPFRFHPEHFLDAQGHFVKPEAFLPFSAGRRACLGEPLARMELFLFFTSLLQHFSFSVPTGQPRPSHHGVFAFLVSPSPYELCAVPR

| Structure (SMILES) | Potency | activity change, negative = inhibition [%] |
| --- | --- | --- |
| CC(=O)Oc1cc2c(s1)CCN(C(C(=O)C1CC1)c1ccccc1F)C2 (stereo not given) | 11 µM (active) and 10.7 µM (active) |  |
| CCCNC(=O)NS(=O)(=O)c1ccc(Cl)cc1 |  | -2.31 |
| O=C(O)c1c(Cl)c(Cl)c(Cl)c(Cl)c1-c1c2cc(I)c(=O)c(I)c-2oc2c(I)c(O)c(I)cc12 | 4.25 µM (active) |  |
| O=c1cc(-c2ccc(O)cc2)oc2cc(O)cc(O)c12 | 12 µM (active) |  |
| CCN(CC)CCNC(=O)c1ccc(N)cc1 |  | -20.8 |

biological target: Cytochrome P450 2C9 (Homo sapiens) (UniProt P11712); experiment: Cytochrome P450 family 2 subfamily C member 9 (CYP2C9) small molecule antagonists: luciferase biochemical (cell-free) qHTS assay (AID 1645842; active = well fitted curve in the direction sought with a large enough effect in the repeat runs; an effect the other way counts as inactive or inconclusive; note: nearly all actives have a fitted effect of over 55% in size; note: potency is the fitted concentration of half-maximal effect; for activity change, negative = inhibition: % is set by controls: 0 for no effect and ±100 for the full control effect); conditions: P450-Glo CYP2C9 enzyme assay, luciferin luminescence; series mostly up to 57.4 µM; activity change, negative = inhibition: at the top concentration
Method in brief: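 Luminescence, after 20 min with luciferin detection reagent, reflected CYP2C9 turnover during a 1 h NADPH-driven reaction at 37C. Enzyme-substrate mix contained 0.4% bovine serum albumin and was preincubated with compound 10 min at room temperature.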

Sequence of Cytochrome P450 2C9 (Homo sapiens) (P11712 whole entry, looked up): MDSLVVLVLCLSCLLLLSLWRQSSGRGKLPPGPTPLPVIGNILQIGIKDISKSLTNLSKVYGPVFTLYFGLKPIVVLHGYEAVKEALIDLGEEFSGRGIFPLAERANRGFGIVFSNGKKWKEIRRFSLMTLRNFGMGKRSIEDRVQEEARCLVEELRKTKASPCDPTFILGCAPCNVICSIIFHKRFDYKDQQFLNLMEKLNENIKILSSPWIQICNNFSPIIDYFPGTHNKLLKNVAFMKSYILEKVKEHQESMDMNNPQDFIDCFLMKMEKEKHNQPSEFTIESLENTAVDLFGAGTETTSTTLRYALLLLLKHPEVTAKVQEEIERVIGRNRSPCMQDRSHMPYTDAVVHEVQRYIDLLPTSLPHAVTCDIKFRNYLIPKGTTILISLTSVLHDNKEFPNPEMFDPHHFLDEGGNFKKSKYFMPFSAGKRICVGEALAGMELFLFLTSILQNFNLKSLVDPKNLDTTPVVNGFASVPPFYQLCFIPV

| Structure (SMILES) | Potency | activity change, negative = inhibition [%] |
| --- | --- | --- |
| CC(=O)Oc1cc2c(s1)CCN(C(C(=O)C1CC1)c1ccccc1F)C2 (stereo not given) | 4.36 µM (active) and 4.25 µM (active) |  |
| NC(N)=Nc1nc(CSCC/C(N)=N/S(N)(=O)=O)cs1 |  | 6.69 |
| O=C(O)c1c(Cl)c(Cl)c(Cl)c(Cl)c1-c1c2cc(I)c(=O)c(I)c-2oc2c(I)c(O)c(I)cc12 | 10.7 µM (active) |  |
| O=c1cc(-c2ccc(O)cc2)oc2cc(O)cc(O)c12 | 21.3 µM (active) |  |
| CCN(CC)CCNC(=O)c1ccc(N)cc1 |  | 7.81 |
